Assay results taken from ChEMBL document CHEMBL3988442, “University of Dundee, Small-Polar-MMV Screening Library” (2021).

The compounds below were run against AMP-activated protein kinase, AMPK (Homo sapiens) (UniProt P54646+O43741+P54619+Q9UGJ0+Q9Y478+Q13131+Q9UGI9) (assay: AMP-dependent Kinase enzyme assay. An in vitro enzyme assay that detects ADP turnover that is directly proportional to AMPK activity. This uses naive AMPK that is activated during the assay with MK-8722). Conditions: 30 µM.
Format: functional
Design: scale not given: direction of the effect not stated beside the values

SMILES | Percent Effect
COC[C@]1(O)CCN(c2cc(C3CC3)ncn2)CC1(C)C | 10.6%
CC(=O)NC1CCCN(c2nc3ccccc3cc2CO)C1 (stereo not given) | 3.71%
Cc1cnn(C2CN(CCOc3ccccc3C#N)C2)c1 | 6.15%
Cc1cc(NCCc2nc(C)c[nH]2)nc(-c2ccccc2O)n1 | 17.8%
CN(C)C(=O)N1CCCC(C(=O)N(C)Cc2cnc(N)nc2)C1 (stereo not given) | -2.52%
Cc1noc(CCCC(=O)N2CSCC2C(=O)NCC2CC2)n1 (stereo not given) | -0.369%
CC1CN(CC(=O)NCc2ccc(F)cc2)CCN1c1nccs1 (stereo not given) | 10.2%
Cc1ccc(CN(CCN(C)C)Cc2c(C)nc3sccn23)o1 | 14.3%
Cn1cc(CC(=O)N2CCCC(c3ccn[nH]3)C2)cn1 (stereo not given) | -1.05%
CN(C)Cc1cccc(-c2cccnc2C(=O)NCc2ccco2)c1 | 20%
Cc1c(NC(=O)c2cnc[nH]2)cccc1C(=O)NC(C)(C)C | 15%
COc1coc(CN2CCCC3(CCC(=O)N(C4CC4)C3)C2)cc1=O (stereo not given) | -2.13%
O=C(NCc1ccnc(OCC2CC2)c1)C1Cc2ccccc2O1 (stereo not given) | -4.29%
CC(=O)N[C@H]1CCO[C@@H](c2cccc(NC(=O)Cc3ccccc3)c2)C1 | 7.18%
CCC(=O)NC(C)c1ccccc1C (stereo not given) | 14.9%
CC(C)N(C)S(=O)(=O)c1ccc2c(c1)CCN(C(=O)c1ccccn1)C2 | -446%
Cc1nn(C2CCCC2)c2nc(C(C)(C)CN3CCN(C)CC3)[nH]c12 | 14.1%
Cc1noc(C(C)C)c1C(=O)N1CCC(n2cccn2)CC1 | 4.03%
CC(C)(N)C(=O)N1CCCC(C(=O)c2ccc(C(C)(C)C)cc2)C1 (stereo not given) | 17.9%
Cc1noc(C)c1CCc1nc(C2CCOC2)no1 (stereo not given) | -7.75%

SMILES | Percent Effect
CCn1ncnc1C1CC(=O)NCc2nc(N3CCCC3)sc21 (stereo not given) | -10.2%
Cc1cc(C(=O)NCCC2CCN(C)CC2)ccc1N(C)S(C)(=O)=O | 6.31%
CS(=O)(=O)NC(=O)c1ccn(-c2ccc(Cl)c(Cl)c2)n1 | 4.97%
Cc1ccc2nc(CN3CCCCC3CCN3CCOCC3)cn2c1 (stereo not given) | 6.28%
Cc1nc(COc2ccc(S(=O)(=O)N(C)C)cc2)sc1C | 5.76%
O=C(c1cnco1)N1CCC(Cc2cccc3ncccc23)CC1 | 5.42%
CCC(=O)NC1CCCN(c2cncc(OCc3ccccc3)n2)C1 (stereo not given) | 5.23%
CCN1CCC(CC(=O)NCCc2nc(N)cc(O)n2)CC1 | 0.153%
Cc1cnn(C2CCCN(C(=O)c3cc(-c4ccco4)[nH]n3)C2)c1 (stereo not given) | -19.9%
Cc1ccccc1N1CCCN(C(=O)CCc2nncn2C)CC1 | -4.54%
Cc1nc(NC(=O)c2c3c(nn2C2CCS(=O)(=O)C2)CCC3)sc1C (stereo not given) | -4%
Cc1cnc2c(C(=O)N3CCCC(OCc4ccccn4)C3)cnn2c1 (stereo not given) | 4.92%
CC(C)(C)c1noc(CCCC(=O)N2CCNC(=O)C2)n1 | -8.74%
CNC(=O)c1sc(C(NC(=O)c2ccccc2)C2CC2)nc1C (stereo not given) | -1.61%
Cc1cc(C)n2cc(CN3CCC(N4CCN(C)C4=O)CC3)nc2n1 | 5.03%
CCN(Cc1nc(Cc2ccccc2)no1)C1CC1 | 9.85%
CC(C)C(NC(=O)NCc1cccnc1N(C)C)c1cccs1 (stereo not given) | 0.836%
CCOCC(C)(C)NC(=O)Nc1cc(F)ccc1OC | 1.04%
COc1cc2c(cc1CNCc1cccnc1-n1cccn1)OC(C)C2 (stereo not given) | 5.16%
COc1ccc(CC2(CO)CCN(c3cc(C#N)ccn3)CC2)cc1 | 112%
